# Laboratory results taken from PubChem BioAssay (NCATS).
# Results filed as inconclusive are left out. Entries that show only a call come without a potency. Calls of active or inactive are those of the source. Calls come from the whole dose curve; as a rule, active = well fitted curve in the direction sought with a large enough effect; inconclusive = small, poorly fitted or top-dose-only effect, or another doubt; inactive = no such curve, though single readings can be large; an effect the other way counts as inactive or inconclusive.
# Test: Quantitative highthroughput screen to assess conditional lethalithy of NOMO1 cells grown in RPMI1640 with dialyzed fetal bovine serum (RPMI+ds) (AID 1963877); note: nearly all actives have a fitted effect of over 30% in size
# Conditions: NOMO1 in RPMI+dialyzed FBS viability, ATP luminescence, 48 h; series mostly up to 45.8 µM
# How it was run: (§1)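 Each medium arm—HPLM with 10% dialyzed FBS, or RPMI1640 with 5 mM glucose and 10% untreated or dialyzed FBS—was screened against an 11-point, 3-fold compound titration for 48 h at 37 °C, with CellTiter-Glo luminescence as endpoint.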
# Potency is the fitted concentration of half-maximal effect.
row,SMILES,Potency
1,CC(C)(O)C=CC(=O)[C@](C)(O)[C@H]1[C@H](O)C[C@]2(C)[C@@H]3CC=C4[C@@H](C=C(O)C(=O)C4(C)C)[C@]3(C)C(=O)C[C@@]12C,166 nM (active)
2,CC(N[C@H]1C[C@H]1c1ccccc1)c1ccc2c(c1)OCCO2 (stereo not given in full),inactive
3,CC1=C2C[C@@H]3[C@@H](CC=C4C[C@@H](O)CC[C@@]43C)[C@@H]2CC[C@]12O[C@H]1C[C@H](C)CN[C@H]1[C@H]2C,inactive
4,C[C@]12CC[C@H](O)CC1=CC[C@H]1[C@H]3CCC(=O)[C@@]3(C)CC[C@@H]12,inactive
5,CCN1C[C@]2(OC(=O)c3ccccc3NC(C)=O)CC[C@H](OC)[C@@]34[C@H]5CC6[C@@H](OC)C[C@](O)(C(C[C@@H]23)[C@@H]14)[C@@]5(O)[C@@H]6OC,inactive
6,COC1(CS(=O)c2ccccc2)CCN(CCc2c[nH]c3ccc(F)cc23)CC1 (stereo not given),inactive
7,C=C[C@@H]1CN2CCC1C[C@@H]2[C@@H](O)c1ccnc2ccccc12 (stereo not given in full),inactive
8,C[C@]12CC[C@H]3[C@@H](CCC4=CC(=O)CC[C@@]43C)[C@H]1CC[C@H]2OC(=O)CCC1CCCC1,inactive
9,CC[C@H]1C=CC=CC[C@@H](C)[C@H](O)[C@@](C)(O)C(=O)[C@@H](C)[C@H](O)[C@@H](C)C(=O)[C@@H](C)[C@H](O)[C@@H](C)C=CC(=O)O[C@@H]2[C@@H](C)[C@H](CC1)O[C@]1(CC[C@H](C)[C@H](C[C@@H](C)O)O1)[C@H]2C,4690 nM (active)
10,CC(C)[C@]12O[C@@H]1[C@@H]1O[C@]13[C@]1(O[C@H]1C[C@@H]1C4=C(CC[C@@]13C)C(=O)OC4)[C@H]2O,1.2 nM (active)
11,CC(=CCCC1=CCC(C2=CC(=O)OC2O)OC1O)CCC1=C(C)CCCC1(C)C (stereo not given),inactive
12,C=CCON=C(C[C@H]1O[C@@H]2O[C@]3(C)CC[C@@H]4[C@H](C)CC[C@@H]([C@H]1C)[C@@]24OO3)[C@H]1O[C@@H]2O[C@]3(C)CC[C@H]4[C@H](C)CC[C@@H]([C@@H]1C)[C@@]24OO3,743 nM (active)
13,COc1cccc2c1[C@]13CCN(CC4CC4)[C@H](C2)[C@]1(OC)CCC(=O)C3,inactive
14,CN(C)CCN(C)CCc1ccc(Cl)c(Cl)c1,inactive
15,C[C@@H]1[C@H](O)[C@@H](C)C=CC=CCCC=CC=CC=CC=C[C@H](O[C@H]2O[C@@H](C)[C@H](O)[C@@H](N)[C@@H]2O)CC2O[C@](O)(C[C@@H](O)[C@H](O)CC[C@@H](O)C[C@@H](O)C[C@@H](O)CC(=O)O[C@H]1C)C[C@H](O)[C@H]2C(=O)O,inactive
16,C[C@]12CC[C@H]3[C@@H](CCC4=CC(=O)CC[C@@]43C)[C@H]1CC[C@H]2O,inactive
17,CCOC(=O)c1c(C(C#N)=CN)c2ccc(Cl)c(Cl)c2n1C,inactive

# Test: Quantitative highthroughput screen to assess conditional lethalithy of NOMO1 cells grown in Human Plasma-Like Medium with dialyzed fetal bovine serum (HPLM+ds) (AID 1963878); note: nearly all actives have a fitted effect of over 35% in size
# Conditions: NOMO1 AML cells in HPLM+ds, CellTiter-Glo viability, 48 h; series mostly up to 45.8 µM
# How it was run: as §1
row,SMILES,Potency
1,CC(C)(O)C=CC(=O)[C@](C)(O)[C@H]1[C@H](O)C[C@]2(C)[C@@H]3CC=C4[C@@H](C=C(O)C(=O)C4(C)C)[C@]3(C)C(=O)C[C@@]12C,209 nM (active)
2,CC(N[C@H]1C[C@H]1c1ccccc1)c1ccc2c(c1)OCCO2 (stereo not given in full),inactive
3,C[C@]12CC[C@H](O)CC1=CC[C@H]1[C@H]3CCC(=O)[C@@]3(C)CC[C@@H]12,inactive
4,COC1(CS(=O)c2ccccc2)CCN(CCc2c[nH]c3ccc(F)cc23)CC1 (stereo not given),26400 nM (active)
5,C=C[C@@H]1CN2CCC1C[C@@H]2[C@@H](O)c1ccnc2ccccc12 (stereo not given in full),inactive
6,CC(=O)N(C)c1cccc(-c2ccnc3c(C(=O)c4cccs4)cnn23)c1,inactive
7,C[C@H]([C@H](O)CCC(C)(C)O)[C@H]1CC[C@@]2(O)C3=CC(=O)[C@@H]4C[C@@H](O)[C@@H](O)C[C@]4(C)[C@@H]3CC[C@]12C,inactive
8,CC(C)CC(N(C)C)C1(c2ccc(Cl)cc2)CCC1 (stereo not given),inactive
9,CC[C@H]1C=CC=CC[C@@H](C)[C@H](O)[C@@](C)(O)C(=O)[C@@H](C)[C@H](O)[C@@H](C)C(=O)[C@@H](C)[C@H](O)[C@@H](C)C=CC(=O)O[C@@H]2[C@@H](C)[C@H](CC1)O[C@]1(CC[C@H](C)[C@H](C[C@@H](C)O)O1)[C@H]2C,2640 nM (active)
10,CC(C)[C@]12O[C@@H]1[C@@H]1O[C@]13[C@]1(O[C@H]1C[C@@H]1C4=C(CC[C@@]13C)C(=O)OC4)[C@H]2O,1.2 nM (active)
11,CC(=Cc1csc(C)n1)[C@@H]1C[C@H]2O[C@@H]2CCC[C@H](C)[C@@H](O)[C@@H](C)C(=O)C(C)(C)[C@@H](O)CC(=O)O1,inactive
12,CC(=CCCC1=CCC(C2=CC(=O)OC2O)OC1O)CCC1=C(C)CCCC1(C)C (stereo not given),inactive
13,COc1cccc2c1[C@]13CCN(CC4CC4)[C@H](C2)[C@]1(OC)CCC(=O)C3,inactive
14,CN(C)CCN(C)CCc1ccc(Cl)c(Cl)c1,inactive
15,C[C@@H]1[C@H](O)[C@@H](C)C=CC=CCCC=CC=CC=CC=C[C@H](O[C@H]2O[C@@H](C)[C@H](O)[C@@H](N)[C@@H]2O)CC2O[C@](O)(C[C@@H](O)[C@H](O)CC[C@@H](O)C[C@@H](O)C[C@@H](O)CC(=O)O[C@H]1C)C[C@H](O)[C@H]2C(=O)O,inactive
16,C[C@]12CC[C@H]3[C@@H](CCC4=CC(=O)CC[C@@]43C)[C@H]1CC[C@H]2O,inactive
17,CC(C)(C)[C@]1(O)C[C@@H]2OC(=O)C[C@@]23C(=O)O[C@@H]2OC(=O)[C@H](O)C213 (stereo not given in full),inactive
18,CCOC(=O)c1c(C(C#N)=CN)c2ccc(Cl)c(Cl)c2n1C,inactive
